Source: PubChem BioAssay (NCI)
“And” between values parts separate entries of the source, which are not always exact repeats. Equal values may be shown once. This is part of a sample that, as a whole, favours compounds with a hit. Of some 83,000 tested, about 20% had one in any assay.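 In brief: 96-well plates, 48 h treatment, single concentration, percent growth endpoint.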 The source made the active and inactive calls. The calls were made as follows: active = growth percent below 10; inactive = the rest.

test system: MDA-MB-468 breast; experiment: NCI-60 one-dose screen, 48 h (100 = growth as untreated, 0 = no growth, -100 = all killed); details: 10 µM unless noted

Question: How did the growth turn out when `Cc1cc(C(O)CN(C)C)cc2c1ccc1cc(C(C)C)ccc12` (stereo not given) was run?
Answer: -88.6% (active)

Question: `OCC12CCCC(CO)(COC1)C2O` (stereo not given) was tested. Which growth did it give?
Answer: 109% (inactive)

Question: With `O=C(O)C(Cc1ccc(OS(=O)(=O)Cc2ccccc2)cc1)NS(=O)(=O)Cc1ccccc1` (stereo not given) as the molecule, how does the growth read?
Answer: 105% (inactive) and 117% (inactive)

Question: Which growth does the source give for `Cn1cc(-c2ccc3cc(-c4ccc(CC(=O)Nc5cc(C(C)(C)C)on5)cc4)cnc3c2)cn1` here?
Answer: 30.7% (inactive)

Question: For `NC(=O)c1cccc(-c2ccc(S(=O)(=O)Nc3ccc4c(c3)N(C(=O)C3CC3)CCC4)cc2)c1`, which growth is on record?
Answer: -4.85% (active)

Question: With `Cc1ccc(S(=O)(=O)c2ccccc2)cc1` as the molecule, how does the growth read?
Answer: -10.8% (active)

Question: `Cc1ccc(Nc2ccc(Nc3ccc(C)cc3S(=O)(=O)O)c3c2C(=O)c2ccccc2C3=O)c(S(=O)(=O)O)c1` was tested. Which growth did it give?
Answer: 104% (inactive)

Question: With `O=C(CSc1nnc(-c2cc(-c3ccccc3)nc3ccccc23)n1-c1ccccc1)Nc1ccc(C(=O)/C=C/c2ccc(Cl)cc2)cc1` as the molecule, how does the growth read?
Answer: 88.9% (inactive)

Question: How did the growth turn out when `NC(=O)c1cc(Cl)ccc1NC(=O)COc1ccccc1` was run?
Answer: 21% (inactive)

Question: Which growth does the source give for `O=[N+]([O-])c1cnc(Sc2ccncn2)s1` here?
Answer: -63.7% (active)

Question: Which growth does the source give for `CC(=O)Nc1ccc(S(=O)(=O)N/N=C(\C)c2ccc(C)cc2C)cc1` here?
Answer: 112% (inactive)

Question: For `CCN(CC)CCOCC[C@H]1CC[C@H]2[C@@H]3[C@H](C)Cc4cc(OS(N)(=O)=O)ccc4[C@H]3CC[C@]12C`, which growth is on record?
Answer: -87.2% (active)

Question: Which growth does the source give for `O=C(N=c1n(-c2ccccc2)nc2n1CCN2C1=NCCN1C(=O)c1ccc(Cl)cc1)c1ccc(Cl)cc1` here?
Answer: 73.6% (inactive)

Question: `Cc1ccc(C(=O)N(CCCN)[C@@H](c2nc3cc(Cl)ccc3c(=O)n2Cc2ccccc2)C(C)C)cc1` was tested. Which growth did it give?
Answer: -84.4% (active)

Question: For `C=C[C@@H]1C[C@H](O)Cc2cc(F)ccc2N1`, which growth is on record?
Answer: 88.7% (inactive)

Question: `O=c1[nH]c(-c2ccc(Cl)cc2)cn1-c1ccc(-n2cc(-c3ccc(Cl)cc3)[nH]c2=O)cc1` was tested. Which growth did it give?
Answer: 103% (inactive)

Question: How did the growth turn out when `COc1ccc(Nc2ncccc2NC(=O)c2cn(Cc3cccc(Oc4ccccc4)c3)nn2)cc1` was run?
Answer: 89.8% (inactive)

Question: For `CC(=O)OC[C@H]1OC(Sc2sc(C(=O)c3ccc(C)cc3)c(N)c2-c2nc3ccccc3s2)[C@H](OC(C)=O)[C@@H](OC(C)=O)[C@@H]1OC(C)=O` (stereo not given in full), which growth is on record?
Answer: 75.4% (inactive)

Question: Which growth does the source give for `COc1cc(-c2nc(N)n(CC(=O)Nc3ccc(/C(C)=N\O)cc3)n2)cc(OC)c1OC` here?
Answer: 104% (inactive)

Question: With `CC[C@@H](C)[C@H](NC(=O)Cn1cc(CNC(=O)[C@@H](NC(=O)OCc2ccccc2)C(C)C)nn1)C(=O)O` as the molecule, how does the growth read?
Answer: 98.5% (inactive)

Question: How did the growth turn out when `COc1cc(C2=C(c3cn(C)c4ccccc34)COC2=O)cc(OC)c1OC` was run?
Answer: 16% (inactive)

Question: Which growth does the source give for `COc1ccc(-c2nc(SCC(C)C)nc(Nc3ccc(C)cc3)c2C#N)cc1` here?
Answer: 71.1% (inactive)

Question: With `O=C(Cc1csc2nc(-c3ccc(Cl)cc3)cn12)N/N=C/c1ccccc1O` as the molecule, how does the growth read?
Answer: 56.7% (inactive)

Question: `OCC1OC2C(NC(=S)N2c2ccccc2)C(O)C1O` (stereo not given) was tested. Which growth did it give?
Answer: 94.6% (inactive)

Question: `Cc1ccc2c(/C=C/C(=O)c3cc(CN4CCOCC4)c(O)c4nc(C)ccc34)cc(CN3CCOCC3)c(O)c2n1` was tested. Which growth did it give?
Answer: -40.4% (active)

Question: How did the growth turn out when `O=C(N/N=C\c1ccc([N+](=O)[O-])cc1)c1ccc2nc(-c3ccc(Br)cc3)[nH]c2c1` was run?
Answer: -33% (active)

Question: With `COc1cc(OC)cc(-c2ccc(-c3ccc(C(=N)N)cn3)s2)c1` as the molecule, how does the growth read?
Answer: 64.4% (inactive)

Question: With `CCN(CC)c1ccc(/C=C/c2ccc3cc(C)ccc3[n+]2CC)cc1` as the molecule, how does the growth read?
Answer: -24% (active)

Question: `CC(=O)c1cc2c(N)c(C(=O)Nc3cccc(F)c3C)sc2nc1C` was tested. Which growth did it give?
Answer: 54.2% (inactive)

Question: With `Cc1ccc(S(=O)(=O)Oc2ccccc2-c2ccccc2)cc1` as the molecule, how does the growth read?
Answer: -3.07% (active)

Question: `Cc1ccc(Cc2cnc(NC(=O)/C(C#N)=C/c3ccc(-c4ccc(Cl)cc4)o3)s2)cc1` was tested. Which growth did it give?
Answer: 83.1% (inactive)

Question: Which growth does the source give for `COc1ccc(NC(=O)CCn2cnc3c(cc(-c4ccccc4)n3-c3ccccc3)c2=O)cc1` here?
Answer: 79.5% (inactive)

Question: How did the growth turn out when `Cc1ccc(C(=O)/C(=C/c2ccc([N+](=O)[O-])cc2)S(=O)Cc2ccccc2)cc1` (stereo not given) was run?
Answer: -54.1% (active)

Question: For `COc1cc(CNCCCN2C(=O)c3ccc4c5c(ccc(c35)C2=O)C(=O)N(CCCNCc2cc(OC)c(OC)c(OC)c2)C4=O)cc(OC)c1OC`, which growth is on record?
Answer: -93.3% (active)

Question: Which growth does the source give for `CCOC(=O)C(CSC(c1ccccc1)(c1ccccc1)c1ccccc1)NC(=O)C(CSC(c1ccccc1)(c1ccccc1)c1ccccc1)NC(c1ccccc1)(c1ccccc1)c1ccccc1` (stereo not given) here?
Answer: 101% (inactive)

Question: `CCN(CC)S(=O)(=O)c1ccc(O)c(NC(=O)c2[nH]c(C)c(C(C)=O)c2CCc2ccc(Cl)cc2)c1` was tested. Which growth did it give?
Answer: 19.8% (inactive)

Question: With `CCN1CCN(CC(=O)Nc2nc3ccc(NCc4ccc(F)cc4)cc3s2)CC1` as the molecule, how does the growth read?
Answer: 86.1% (inactive)

Question: `Cc1ccc(-c2nc([P+](c3ccccc3)(c3ccccc3)c3ccccc3)c(Nc3ccccc3)o2)cc1` was tested. Which growth did it give?
Answer: -41.8% (active)

Question: With `C[C@H]1[C@H](C)CC[C@]2(C(=O)NCCNCCN)CC[C@]3(C)C(=CC[C@@H]4[C@@]5(C)CCC(=O)C(C)(C)[C@@H]5CC[C@]43C)[C@H]12` as the molecule, how does the growth read?
Answer: 34% (inactive)

Question: Which growth does the source give for `CN(C)CCN(C)CC(C)(C)C(=O)/C=C/c1ccc(Cl)c(Cl)c1` here?
Answer: -83.6% [100 µM] (active)
